PubChem BioAssay AID2685 (National Center for Advancing Translational Sciences (NCATS), 2010)
About 2,100 (0.66%) of roughly 320,000 compounds were called active. Another 53% or so got no clear call; they are omitted. The call rests on the fitted dose curve; in most records, active means well fitted inhibition curve with a large enough effect in the signal ratio, with a control signal flat (not every such curve was filed as active); inconclusive means small, poorly fitted or top-dose-only effect, or effect the other way, or a change in a side signal; inactive means flat fitted curve, though single readings scatter; the % refers to the signal ratio. What follows is part of a selection rich in actives, with near analogues and random picks from the rest.

Assay: qHTS Assay for Lipid Storage Modulators in Drosophila S3 Cells;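 on cell number change: cells counted by Cell Tracker Red CMTPX staining in the red channel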; on lipid storage change, negative = inhibition: on the % scale 0 is the no-effect control and ±100 the full control effect
Conditions: BODIPY lipid droplet fluorescence, 18-24 h, cells fed with added oleic acid; cell number change: measured here: cell count max response; series mostly up to 46.1 µM
Method in brief: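 Drosophila S3 cells loaded with oleic acid (400 uM, as added) and compounds at several concentrations; lipid droplets imaged by 488-nm laser-scanning cytometry, 500–530 nm intensity and object ratio to cell channel. Percent activity normalized to 20 uM Triacsin C.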
Potency means the concentration at half of the fitted maximal effect.

Row | Compound | Potency | cell number change [%] | lipid storage change, negative = inhibition
1 | O=C(NCc1ccccc1)c1ccc(Cl)nc1 | inactive | 10 | –
2 | CCn1c(CSCc2ccc(C)cc2)nnc1SCC(=O)NCc1ccccc1 | 20.6 µM (active) | -15.2 | –
3 | O=C(NC1CCCCCC1)C1CCN(S(=O)(=O)c2ccc(F)cc2)CC1 | inactive | -1.11 | –
4 | CCc1ccc(NC(=O)CN2C(=O)CSC2=O)cc1 | inactive | -0.41 | –
5 | Cn1nc(C(=O)Nc2nc(-c3ccccn3)cs2)c2ccccc2c1=O | inactive | -20.7 | –
6 | O=C(NCCN1CCOCC1)c1ccncc1 | inactive | -7.07 | –
7 | O=C(COC(=O)c1cccc(S(=O)(=O)N2CCc3ccccc32)c1)Nc1ncc(C(F)(F)F)cc1Cl | inactive | -1.02 | –
8 | Cc1ccc2[nH]c(=O)c(CN(CC3CCCO3)C(=O)c3cccs3)cc2c1 (configuration not stated) | inactive | 31.3 | –
9 | O=C(CNS(=O)(=O)c1ccc(Br)s1)NC1CCCc2ccccc21 (configuration not stated) | inactive | -8.37 | –
10 | CC1CCCN(C(=O)CNC(=O)c2sc3ccccc3c2Cl)C1 (configuration not stated) | – | 11.4 | 0.306% [at 0.0737 µM] (inactive)
11 | Cc1ccc(C(=O)Nc2ccc(C(=O)N/N=C/c3cccnc3)cc2)cc1 | inactive | 17.5 | –
12 | N#Cc1ccc(-c2ccc(OCC(=O)Nc3cccnc3)cc2)cc1 | 13 µM (active) | -11.3 | –
13 | CCOC(=O)CSc1ncnc2c1cnn2-c1ccc(Cl)cc1 | 0.184 µM (active) | 4.64 | –
14 | COc1ccc(CCNC(=O)Cn2cccc2C(=O)c2ccccc2)c(OC)c1 | inactive | 6.75 | –
15 | O=C1CCCN1c1ccc(C(=O)N(Cc2nnc(-c3ccccc3Cl)o2)C2CC2)cc1 | inactive | -25.6 | –
16 | CC(Sc1ccccc1)C(=O)N1CCN(S(=O)(=O)c2cccc(Br)c2)CC1 (configuration not stated) | inactive | – | –
17 | O=C(CSc1nnc(NC(=O)c2ccccc2)s1)NC1CCCC1 | inactive | -5.42 | –
18 | CCc1ccc(C(=O)Nc2ccc3c(c2)n(C)c(=O)n3C)cc1 | inactive | -19.7 | –
19 | CCOc1ccccc1NC(=O)CCNC(=O)c1ccco1 | inactive | -5.71 | –
20 | CC1CCCCN1Cc1c(O)ccc2c(=O)c(-c3ccc(Cl)cc3Cl)coc12 (configuration not stated) | inactive | -3.44 | –
21 | O=C(Nc1ccc(OC(F)F)cc1)c1ncc(Cl)c(Cl)c1Cl | inactive | 21.1 | –
22 | O=C(CCc1nc2ccccc2c(=O)[nH]1)OCc1cccc(C(F)(F)F)c1 | inactive | -19.1 | –
23 | CCOC(=O)c1nc(C)n(-c2ccc(Cl)cc2Cl)n1 | inactive | – | –
24 | CCN(CC)CCN(Cc1cc2cc3c(cc2[nH]c1=O)OCCO3)C(=O)NC1CCCCC1 | 16.4 µM (active) | 4.42 | –
25 | O=C(O)CCC(=O)Nc1nnc(C(F)(F)F)s1 | 29.1 µM (active) | -2.24 | –

Row | Compound | Potency | cell number change [%] | lipid storage change, negative = inhibition
26 | CCn1ncc(-c2csc(N)n2)c1C | inactive | 9.82 | –
27 | CC(C)/C(=N/Nc1ccccc1[N+](=O)[O-])c1ccccc1 | 9.2 µM (active) | -12.6 | –
28 | Cc1nc2nc(NC(=O)c3ccco3)nn2c(C)c1Cl | inactive | 16.3 | –
29 | c1ccc(Cc2ccc(OCCn3ccnc3)cc2)cc1 | 3.66 µM (active) | -8.07 | –
30 | COC(c1ccccc1)c1nnc(CCC(=O)NCCc2ccc(Cl)cc2)o1 (configuration not stated) | 14.6 µM (active) | -7.97 | –
31 | CCn1c(CCNC(=O)c2ccc(C)cc2)n[nH]c1=S | inactive | 22.9 | –
32 | O=c1c(Cc2c(F)cccc2Cl)c(O)ccn1Cc1ccc(F)cc1 | inactive | – | –
33 | Cc1cccc(Cn2c(N(C)CCO)nc3c2c(=O)[nH]c(=O)n3C)c1 | inactive | 28.6 | –
34 | CN(C)S(=O)(=O)c1cccc(C(=O)NCCOC(=O)c2cc(F)c(F)cc2Cl)c1 | inactive | 5.13 | –
35 | COc1ccc(NC(=O)CN2C(=O)CC(C)S(=O)(=O)c3ccccc32)cc1 (configuration not stated) | inactive | 4.2 | –
36 | Cc1cccc(N(CC(=O)NC2CC3CCC2C3)S(=O)(=O)c2ccccc2)c1 (configuration not stated) | 20.6 µM (active) | -12.9 | –
37 | O=C(Cn1cnc2ccccc2c1=O)NCCC(=O)Nc1ccccc1C(F)(F)F | 0.0651 µM (active) | -3.75 | –
38 | Cc1ccc(OCc2nnc(NC(=O)OCC(C)C)s2)c(C)c1 | inactive | – | –
39 | COc1ccc(C(=O)NCc2nnc(SCC(=O)Nc3cccc(C(F)(F)F)c3)o2)cc1OC | inactive | 0.944 | –
40 | O=C(Nc1cccc2ccccc12)N1CCN(c2ncccn2)CC1 | inactive | 15 | –
41 | O=C(CN(c1ccc(F)cc1)S(=O)(=O)c1ccccc1)NC1CC2CCC1C2 (configuration not stated) | inactive | 10.7 | –
42 | Cc1ccc(C(C)C)c(OCCN2CCc3ccccc3C2)c1 | inactive | -16.4 | –
43 | COc1ccc(C(=O)OCC(=O)NCCCc2ccccc2)c(OC)c1 | inactive | 26.9 | –
44 | COc1cccc(-c2nc(=S)c3c(o2)CCCC3)c1 | inactive | 9.57 | –
45 | COc1cccc(CNC(=O)COC(=O)c2nc(Cl)c(Cl)c(Cl)c2Cl)c1 | 14.6 µM (active) | -29.4 | –
46 | CCOc1ccc(S(=O)(=O)NCc2csc(C)n2)cc1 | inactive | – | –
47 | CN(C)S(=O)(=O)N1CCN(C(=O)c2ccccc2Cl)CC1 | inactive | – | –
48 | O=C(NCc1ccc(Cl)cc1)c1cc([N+](=O)[O-])ccc1Cl | inactive | 16.3 | –
49 | CCCCn1c(CN2CCN(c3cccc(Cl)c3)CC2)nc2c1c(=O)n(C)c(=O)n2C | inactive | – | –
50 | O=C(N/N=C/c1ccccc1Cl)c1cccc(F)c1 | inactive | 0.333 | –

Row | Compound | Potency | cell number change [%] | lipid storage change, negative = inhibition
51 | O=C1CCCc2ccccc2N1Cc1ccc(Cl)cc1 | inactive | -1.32 | –
52 | CC(C)(C)C(=O)COC(=O)c1ccc2c(c1)C(=O)N(Cc1ccco1)C2=O | 0.259 µM (active) | 2.14 | –
53 | COc1ccc(C(=O)N/C(=C\c2cn(C)c3ccccc23)C(=O)N2CCN(C)CC2)cc1OC | inactive | 0.763 | –
54 | CC(=O)c1nn(-c2cccc(Br)c2)cc1C(=O)c1ccc2ccccc2c1 | 5.17 µM (active) | -7.14 | –
55 | Cc1ccc(N=Cc2c(O)n(C)c(=O)n(C)c2=O)nc1 | inactive | 3.34 | –
56 | O=C(Nc1ccc(-n2cc(Cl)cn2)cc1)c1ccncc1 | inactive | 13 | –
57 | Nc1nonc1-n1nnc(C(=O)N/N=C/c2ccccc2Br)c1CN1CCCC1 | inactive | -1.9 | –
58 | CSc1nc(SCC(=O)NC(c2ccccc2)c2ccccc2)c2c3c(sc2n1)CN(C)CC3 | inactive | 7.96 | –
59 | CCN(CC)CCNC(=O)c1ccccc1C(=O)c1ncc[nH]1 | inactive | -16.6 | –
60 | CC(=O)Nc1ccc(NC(=O)c2cc(-n3cnnc3)ccc2Cl)cc1 | inactive | – | –
61 | COc1ccc(C2c3[nH]c4ccccc4c3CCN2Cc2cccn2-c2ncccn2)cc1C (configuration not stated) | 16.4 µM (active) | -1.91 | –
62 | O=C(CSc1ncnc2ccccc12)Nc1ccc2c(c1)OCCO2 | inactive | – | –
63 | CCC(O)CNc1nc(-n2nc(C)cc2C)nc2sc3c(c12)CCCC3 (configuration not stated) | inactive | 1.08 | –
64 | C=CCn1c(CCNC(=O)c2cccs2)nnc1SCC(=O)c1cccc([N+](=O)[O-])c1 | inactive | 21.8 | –
65 | NC(=O)c1c(NC(=O)c2ccc(F)cc2)sc2c1CCC2 | 4.61 µM (active) | 5.61 | –
66 | COCCNc1nc(-c2ccccc2)nc2ccccc12 | inactive | -1.08 | –
67 | COc1cc(S(=O)(=O)NCc2ccncc2)c(OC)cc1Cl | inactive | 12.7 | –
68 | COc1cccc(NC(=O)CCc2nnc3ccc(N4CCN(c5cccc(OC)c5)CC4)nn23)c1 | 9.2 µM (active) | -24.5 | –
69 | CCN(CC)c1ccc(/C=C(/C#N)C(=O)NCc2ccccc2)o1 | 2.06 µM (active) | -20.4 | –
70 | O=C(NCC1CCCO1)C(=O)N/N=C\c1ccc2c(c1)OCO2 (configuration not stated) | inactive | -7.51 | –
71 | COc1ccc(C(=O)N/C(=C\c2cn(C)c3ccccc23)C(=O)N2CCOCC2)cc1 | inactive | 8.73 | –
72 | O=C(NC1CCN(S(=O)(=O)c2ccc(Cl)c(F)c2)CC1)c1cccnc1 | inactive | -17.9 | –
73 | CCCCn1c(N)c(N(CC)C(=O)c2ccc([N+](=O)[O-])c(C)c2)c(=O)[nH]c1=O | inactive | 6.41 | –
74 | Cc1noc(C)c1COc1ccc(C(=O)NCCc2ccc(S(N)(=O)=O)cc2)cc1 | inactive | 9.63 | –
75 | CCOC(=O)C1=C(C)N=c2s/c(=C\c3ccc(OCC(=O)O)cc3)c(=O)n2C1c1ccccc1 (configuration not stated) | inactive | – | –

Row | Compound | Potency | cell number change [%] | lipid storage change, negative = inhibition
76 | Cc1cc(-c2csc(N)n2)c(C)n1CCc1ccccc1 | inactive | -18.9 | –
77 | COc1cccc(/C=C2\SC(=S)N(c3cccnc3)C2=O)c1OC | inactive | 12.9 | –
78 | Cn1c(N)c(C(=O)COC(=O)CNS(=O)(=O)c2cccc(Cl)c2)c(=O)n(C)c1=O | inactive | -1.55 | –
79 | CNc1ccccc1C(C)(C)c1cc(-c2cccc(Br)c2)no1 | 1.46 µM (active) | -5.11 | –
80 | COc1ccc2c(c1)cc(C(=O)N[C@@H](Cc1ccccc1)C(=O)O)n2C | inactive | – | –
81 | CCN(CC)c1ccc(/C=C(\C#N)C(N)=S)cc1 | inactive | -2.75 | –
82 | O=C(NC(Cc1ccccc1)C(=O)O)/C(=C/c1ccc(Cl)cc1)NC(=O)c1ccccc1 (configuration not stated) | inactive | 1.96 | –
83 | COc1cc(OC)cc(C(=O)N2CCN(C(=O)c3ccc(OC)c(OC)c3)CC2)c1 | inactive | 14.7 | –
84 | COc1ccccc1NC(=O)C(C)OC(=O)CCCN=C1NS(=O)(=O)c2ccccc21 (configuration not stated) | inactive | – | –
85 | CCOc1ccc(N(CC(=O)NCCSCc2ccc(Cl)cc2)S(C)(=O)=O)cc1 | 9.2 µM (active) | -19.8 | –
86 | CCC(C(=O)N(C(C)C)C(C)C)c1ccccc1 (configuration not stated) | inactive | 4.75 | –
87 | COc1ccc(CC(=O)N(C)Cc2ccc(Cl)cc2)cc1S(=O)(=O)N1CCOCC1 | inactive | – | –
88 | Cc1ccc([N+](=O)[O-])cc1NC(=O)CCCOc1ccccc1 | inactive | 2.03 | –
89 | Cc1cc(C)cc(NC(=O)N2CCCC2C(=O)NCc2ccco2)c1 (configuration not stated) | inactive | 4.2 | –
90 | O=C(COC(=O)CC12CC3CC(CC(Br)(C3)C1)C2)NC(=O)NCc1ccco1 | inactive | -9.1 | –
91 | CCOCCCNC(=O)C1CCCN1C(=O)Nc1ccccc1[N+](=O)[O-] (configuration not stated) | inactive | 3.63 | –
92 | CCN(CC)C(=O)Oc1ccc(Cl)c2cccnc12 | inactive | -13.1 | –
93 | CCCCCCSc1ccc(-c2nc3ccc(C)cn3c2NC2CCCCC2)cc1 | 11.6 µM (active) | – | –
94 | CCc1c(C)sc(NC(=O)c2cccs2)c1C#N | inactive | -15.6 | –
95 | CCOC(=O)Cn1nc(C)c(NC(=O)CCc2ccccc2)c1C | inactive | 12.6 | –
96 | COc1ccc(C(C)=O)cc1CSc1nnc(Nc2ccccc2)s1 | 2.31 µM (active) | -8.23 | –
97 | CC12CCC(C(=O)NCc3ccccc3)(OC1=O)C2(C)C (configuration not stated) | inactive | -20.7 | –
98 | O=C(Nc1ccccc1N1CCN(C(=O)c2ccccc2)CC1)c1ccc([N+](=O)[O-])o1 | 8.2 µM (active) | 11.7 | –
